# Source: PubChem BioAssay (Tox21)
# Results filed as inconclusive are left out. Entries that show only a call come without a potency. Active and inactive are the calls of the source. Calls come from the whole dose curve; as a rule, active = well fitted cell-killing curve with a large enough effect in the repeat runs; inconclusive = weak or mixed curves, or effect the other way; inactive = no such curve, though single readings can be large or run the other way.
# Test: qHTS assay to identify small molecule antagonists of the thyroid receptor (TR) signaling pathway - cell viability counter screen (AID 743064); note: nearly all actives have a fitted effect of over 50% in size
# Conditions: GH3.TRE-Luc viability, CellTiter-Fluor, 24 h; series mostly up to 70.3 µM
# Text: National Center for Advancing Translational Sciences [NCATS]
# NIH Chemical Genomics Center [NCGC]
# U.S. Environmental Protection Agency [EPA]
# National Institutes of Environmental Health Sciences [NIEHS]
# National Toxicology Program [NTP]
# U.S. Food and Drug Administration [FDA]
# Thyroid receptor (TR), a nuclear hormone receptor, plays an important role in development, proliferation, differentiation, metabolism, brain function, and cardiovascular system. […] To profile the Tox21 10K compound library in TR signaling, a cell-based GH3-TRE-Luc assay (GH3.TRE-Luc cell line, developed by the laboratory of Dr. Albertinka J. Murk, Wageningen University) was used to measure the inhibition of TR. GH3 (rat pituitary tumor) cells stably expressing a TR activity sensor consisting of two TR response elements and a luciferase reporter gene. The cytotoxicity of the Tox21 compound library against the GH3.TRE-Luc cell line was tested in parallel by measuring the cell viability using CellTiter-Fluor assay (Promega, Madison, WI) in the same wells.
# Tox21 Assay Protocol Summary:
# GH3.TRE-Luc cells were dispensed at 1500 cells/4 uL/well into 1536-well white solid bottom plates using a Multidrop Combi dispenser (Thermo Fisher Scientific Inc., Waltham, MA). After the assay plates were incubated at 37 C for 4 hours, 23 nL of library compound or DMSO controls was transferred to the assay plates by a pintool station (Kalypsys, San Diego, CA), followed by addition of 1 ul of T3 (1 nM, final concentration in the wells) to stimulate TR transactivation. The assay plates were incubated at 37 C for 23.5 h, and then 1 uL of CellTiter-Fluor reagent (Promega, Madision, WI) of measuring cytotoxicity was added to each well using a Bioraptr Flying Reagent Dispenser (FRD) workstation (Beckman Coulter, Indianapolis, IN, USA). The plates were incubated at 37C and 5% CO2 for additional 30 min, and fluorescence intensity was measured by a ViewLux plate reader (PerkinElmer, Shelton, CT).
# Potency is the fitted concentration of half-maximal effect.
row,SMILES,Potency
1,S=c1[nH][nH]c(=S)s1,inactive
2,O=C(NC1CCN(CCc2c[nH]c3ccccc23)CC1)c1ccccc1,26.6 µM (active)
3,c1ccc(CCNc2nc(-c3ccccc3)cs2)cc1,inactive
4,NCCOCCOCCN,inactive
5,O=C(c1ccc(Cl)cc1)c1ccc(Cl)cc1,inactive
6,OCC(O)c1ccccc1 (stereo not given),inactive
7,CC/C=C\CCO,inactive
8,C=CC(O)CCCCC (stereo not given),inactive
9,CCCCCCOC(=O)c1ccccc1,inactive
10,CCCCCCC/C=C/C=O,inactive
11,COC(=O)C(C)(C)C,inactive
12,CC(C)NC(=O)c1ccccc1N,inactive
13,C=Cc1ccc(C=C)cc1,inactive
14,CC(C(=O)O)c1ccc2c(c1)Cc1cccnc1O2 (stereo not given),inactive
15,CC(C)Oc1ccccc1O,inactive
16,Cc1nc2sccn2c(=O)c1CCN1CCC(=C(c2ccc(F)cc2)c2ccc(F)cc2)CC1,29.8 µM (active)
17,C[C@H](CN1CCCC1)C(=O)c1ccc(C(F)(F)F)cc1,inactive
18,CCCCCCCCOCCCN,13.7 µM (active)
19,CC1=CC(=C(c2ccc(N)cc2)c2ccc(N)cc2)C=CC1=N,13.3 µM (active)
20,c1ccc(CN(Cc2ccccc2)Cc2ccccc2)cc1,inactive

row,SMILES,Potency
1,CCCCCCCCCCCCSC#N,inactive
2,COc1cc(CNC(=O)CCCC/C=C/C(C)C)ccc1O,inactive
3,COc1ccc(/C=C/S(=O)(=O)NC(=O)c2ccc(C)cc2Cl)cc1,inactive
4,N#C[C@@H]1CC(F)(F)CN1C(=O)CNC1CC2CCC(C1)N2c1ncccn1 (stereo not given in full),inactive
5,CNc1ccccc1,inactive
6,O=[N+]([O-])c1cccc(I)c1,inactive
7,CC1(C)C(=O)NC(=O)N1CO,inactive
8,Clc1cc(Cl)c2c(c1)N=C1CCCCCN1C2,inactive
9,C/C=C1\[C@H]2C=C(C)C[C@]1(N)c1ccc(=O)[nH]c1C2,inactive
10,CC(C)Cc1nccs1,inactive
11,CC(C)CC(C)(C)C,inactive
12,OCCOc1cccc(OCCO)c1,inactive
13,O=C(O)c1ccncc1,inactive
14,OCCc1ccncc1,inactive
15,COc1ccc(CN(CCN(C)C)c2ncccn2)cc1,inactive
16,CC(C)=CCCC(C)C=O (stereo not given),inactive
17,CC(C)(Cc1c[nH]c2ccccc12)NCC(O)COc1ccccc1C#N (stereo not given),21.1 µM (active)
18,CCOc1ccccc1O,inactive
19,COC(=O)c1cc(Cl)ccc1[N+](=O)[O-],inactive
20,O=C(O)CNc1ccccc1,inactive
